Rows were chosen to be rich in hits. Some 2.6% of all compounds tested hit in one or more screens of this group.
DNA FID counter: displaces DNA intercalator in HCV helicase counter-screen; 290,000 tested, 0.17% active; AID 1845; inhibition, % at 7.9 µM; DNA fluorescent intercalator displacement, fluorescence; in the data active = inhibition above about 37%;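 also: 0% = vehicle and 100% = reference compound; higher means more ethidium bromide displaced from hairpin DNA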
IEC-6 tox: IEC-6 cytotoxicity, counter-screen for KLF5 inhibitors; luminescence viability; inhibition, % at 5 µM; 290,000 tested, 0.78% active; AID 1825;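 also: 0% = plate median of test compound wells and 100% = cytotoxic reference compound wells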
Ba/F3 V617F tox: reduce viability of Ba/F3 cells dependent on JAK2V617F; AID 1446; 220,000 tested, 1.1% active; Ba/F3 EpoR-JAK2V617F viability, ATP luminescence; inhibition, % at 5.6 µM;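 active = inhibition above the campaign mean plus 3 SD over all tested compounds, cut at about 24% in these data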;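 also: cytokine-independent growth of Ba/F3 cells driven by EpoR plus mutant JAK2; 0% = DMSO-treated cells and 100% = JAK inhibitor I control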
BaF3 parental: parental Ba/F3 viability inhibition as JAK2V617F counter-screen | inhibition, % at 5.6 µM | 220,000 tested, 1.1% active | CellTiter-Glo ATP luminescence;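 active = inhibition above a per-campaign cutoff, the mean inhibition of all tested compounds plus 3 SD, cut at about 27% in these data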;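 also: 0% = DMSO wells and 100% = JAK Inhibitor I control wells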
GPR7 antag: human neuropeptides B/W receptor 1 antagonism | AID 1861 | inhibition, % at 4.4 µM | 290,000 tested, 1.1% active | GPR7-expressing cells, fluorescence antagonist assay; in the data active = inhibition above about 16%, passing the limit was not always enough;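 also: cells stimulated with the agonist NPW; 0% = agonist with vehicle and 100% = vehicle without agonist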
Target sequence (P48145 whole entry, looked up): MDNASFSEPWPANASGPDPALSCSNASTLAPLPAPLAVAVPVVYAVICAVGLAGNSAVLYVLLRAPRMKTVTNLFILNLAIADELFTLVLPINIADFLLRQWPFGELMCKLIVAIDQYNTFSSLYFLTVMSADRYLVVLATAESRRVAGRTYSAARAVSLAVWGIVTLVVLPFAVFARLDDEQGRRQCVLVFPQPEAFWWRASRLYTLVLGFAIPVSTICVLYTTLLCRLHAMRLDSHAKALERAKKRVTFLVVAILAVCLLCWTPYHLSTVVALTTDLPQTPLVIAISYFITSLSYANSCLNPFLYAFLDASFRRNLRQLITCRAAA
KLF5 inhibitor: inhibitors of KLF5 expression. inhibition, % at 5 µM. 290,000 tested, 0.23% active. DLD-1 KLF5 promoter-luciferase reporter, luminescence;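 active = inhibition above a per-plate limit of that plate's mean compound inhibition plus 3 SD, cut at about 60% in these data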;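 also: 0% = DMSO wells and 100% = LY294002 at 200 µM; higher means less KLF5 promoter-driven luciferase light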
IEC-6 tox confirm: confirmation of cytotoxic compounds in rat IEC-6 intestinal epithelial cells; 1,900 tested, 63% active; inhibition, % at 5 µM; IEC-6 rat intestinal epithelial viability, luminescence; shares compounds with IEC-6 tox;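 also: 0% = vehicle and 100% = reference cytotoxic drug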
* hit, by the source's call; nt = no result shown. Rule as the data show it, unless noted: active = inhibition above about 22%; inactive = the rest.

SMILES	DNA FID counter	IEC-6 tox	Ba/F3 V617F tox	BaF3 parental	GPR7 antag	KLF5 inhibitor	IEC-6 tox confirm
CCCOC(=O)c1ccc(NC(=O)COC)cc1	-6	3	0	4	-3	-56	nt
C=CCn1c(SCc2c(C)noc2C)nc2cc(C(=O)O)ccc2c1=O	-27	1	-3	6	14	-6	nt
O=C(Nc1ccc(N2CCN(C(=O)c3ccc(Cl)cc3)CC2)cc1)c1ccc([N+](=O)[O-])o1	1	-4	3	6	4	-28	nt
O=C(CCN1C(=O)/C(=C/c2ccccc2F)SC1=S)NC1C=CS(=O)(=O)C1 (configuration not stated)	-9	-1	nt	nt	-12	-6	nt
CC(C)(C)c1ccc(-n2nc(C#N)c(Cl)cc2=O)cc1	1	52*	15	-11	84*	11	11
CCC(CC)c1nnc(NC(=O)c2ccc3ccccc3n2)s1	-23	35*	-3	4	-2	2	3
CN(CC(=O)Nc1ccccc1Br)C(=O)CCC1CCCC1	-32	9	nt	nt	4	11	nt
CC(C)c1ccc(NC(=O)Nc2cnccn2)cc1	-20	42*	nt	nt	16	-82	15
O=C(NCc1ccccc1F)c1ccncc1	-6	7	nt	nt	-8	-10	nt
CC(C)(C)c1ccc(C(=O)Nc2ccc(C(=O)NCc3cccnc3)cc2)cc1	-15	98*	nt	nt	-4	20	91*
Oc1ccc(CN2CCN(c3ccccc3)CC2)c2cccnc12	3	0	0	5	0	-1	nt
Cc1ccc(NC(=O)C2c3ccccc3Oc3ccccc32)nc1	-8	46*	1	13	-11	-14	41*
Cc1ccc(Nc2nc(=O)c3cccnc3s2)cc1	3	37*	0	7	-10	-39	39*
Clc1cccc(Cl)c1/C=N/Nc1c(Cl)cncc1Cl	-4	58*	79*	61*	-11	9	54*
O=C(O)c1nn(CCOc2c(Cl)cccc2Cl)c(=O)c2ccccc12	-26	40*	nt	nt	-25	29	18
Cc1cc(C)c(/C=N/NC(=O)c2nnn(-c3nonc3N)c2CN2CCC(C)CC2)c(C)c1	-23	-5	nt	nt	-35	-6	nt
CC(C)c1ccc(NC(=O)c2snc3ccc(Cl)cc23)cc1	1	8	-6	3	-6	-108	nt
Cc1ccc(Nc2nc(N)nc(-c3oc4ccccc4c3C)n2)cc1	-5	83*	76*	76*	10	58	79*
Cc1ccccc1C(=O)N1CCN(c2ccccn2)CC1	-10	2	-1	3	-8	5	nt
CCN(CC)c1ccc2nc3ccccc3[n+](CC)c2c1	31	34*	nt	nt	-17	20	33*
CSc1cccc(N/C(=N/S(=O)(=O)c2ccccc2)NN)c1	-19	-5	nt	nt	-1	-15	nt
N=c1n(Cc2ccccc2)c2ccccc2n1Cc1ccccc1	19	9	4	0	15	-3	nt
COc1cc(CN2CCc3ccccc3C2)ccc1O	2	30*	97*	103*	-1	19	16
COc1cc(C(=O)Nc2ccc(C)cc2)c2ccccc2n1	-14	84*	nt	nt	30	62	65*
CCn1c(-c2ccc(N)cc2)nc2ccccc21	-1	3	-3	3	-12	-19	nt
SMILES	DNA FID counter	IEC-6 tox	Ba/F3 V617F tox	BaF3 parental	GPR7 antag	KLF5 inhibitor	IEC-6 tox confirm
Cc1ccc2oc(/N=C(\N)NC(=O)C3CC3)nc2c1	-7	32*	38*	29*	-6	-14	31*
Cc1ccc(Cl)cc1NC(=S)N/N=C/c1cccc2ccccc12	-17	79*	78*	76*	-2	45	67*
Cc1ccc(-n2c(C)nn(-c3ncc(C(F)(F)F)cc3Cl)c2=O)cc1	-2	6	-1	-1	2	-35	nt
CC(C)NC(=S)N/N=C/c1cc(Br)ccc1O	5	94*	-6	3	-3	-14	1
Cc1nc2ncccn2c1-c1csc(Nc2ccc(O)cc2)n1	-6	25*	82*	77*	5	-80	7
COc1ccc(C(=O)N/N=C(\C)c2ccccn2)cc1OC	-8	40*	nt	nt	-5	54	99*
Cc1ccc(S(=O)(=O)Nc2ccc3nc(N)sc3c2)cc1	-3	6	0	6	-1	5	nt
O=C(N/N=C/c1c(-c2ccccc2)[nH]c2ccccc12)c1cccnc1	-15	58*	64*	55*	17	13	23*
Clc1ccc(Cn2nnc(-c3ccccc3)n2)cc1	-4	2	-5	-2	-4	5	nt
CCOc1ccccc1NC(=O)Cn1nnc(C(=O)NCc2ccc3c(c2)OCO3)c1N	-31	51*	nt	nt	15	51	28*
CN(/N=C/c1cc([N+](=O)[O-])ccc1O)c1ccccc1	0	0	1	5	6	-16	nt
COc1ccc(C(=O)NCc2nnc(SCC(=O)Nc3nc4ccccc4s3)o2)cc1	-41	64*	3	6	-9	-31	-7
COc1ccc(C2=NN(C(=O)c3cccs3)C(O)(C(F)(F)F)C2)cc1 (configuration not stated)	-9	54*	-1	3	-22	-6	41*
CCCNC(=S)N1CCC(Cc2ccccc2)CC1	-17	1	nt	nt	-6	-35	nt
CCN(c1ccccc1)c1cc2ccccc2c(=O)[nH]1	-1	1	nt	nt	-4	-13	nt
Cc1ccc(S(=O)(=O)Nc2ccc3c4c(cccc24)CC3)c(C)c1	-9	26*	4	13	-2	4	39*
Cc1oc(-c2cccc(Cl)c2)nc1CN1CCC(C(=O)NCCCN2CC(C)CC(C)C2)CC1 (configuration not stated)	32	22*	nt	nt	5	-27	53*
COc1ccc(-c2c(-c3cc(OC)c(OC)c(OC)c3)noc2C)cn1	-31	80*	nt	nt	7	55	54*
CCCn1c(CN2CCN(C(=O)OCC)CC2)nc2cc(NC(=O)CC)ccc21	-36	53*	nt	nt	18	61	24*
COc1cc(NC(=O)c2cccs2)ccc1NC(=O)c1ccco1	-8	0	0	4	-13	-151	nt
COCCCNS(=O)(=O)c1ccc2[nH]c(=O)[nH]c2c1	2	-1	-1	-4	5	-16	nt
NC(=O)N/N=C/c1cc(F)cc(F)c1	-2	0	1	-5	-15	20	nt
O=C(COc1ccc(F)cc1)NNC(=O)c1cc2ccccc2oc1=O	1	8	6	8	-10	-10	nt

Screening results from PubChem.
